Screening results (PubChem BioAssay)
RORgamma inh = inhibitors of mouse ROR gamma transcriptional activity. P51450. Drosophila S2 Gal4-RORgamma UAS-luciferase reporter, 20 h. Potency, µM (titrated, usually from 53.6 µM), for inactives: at the highest dose activity change, negative = inhibition, hits mostly inhibitors. actives 5.4% (n = 310,000). AID 2551; note: nearly all actives have a fitted effect of over 60% in size
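Luminescence from a UAS-regulated Photinus luciferase reporter in stably transfected Drosophila Schneider cells is measured; decreased signal marks ROR gamma inhibition. Fusion expression is induced by 700 uM copper sulfate for 20 hr.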
Gal4-VP16 FLuc = counter-screen for ROR gamma inhibitors: Gal4-VP16 reporter; Drosophila S2 Gal4-VP16 UAS-luciferase, luminescence, 20 h; Potency, µM (doses to about 53.6 µM), inactives show at the top dose activity, negative = inhibition, actives largely listed as inhibitors; actives 3.5% (n = 310,000);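 note: Gal4-VP16 expression switched on by copper sulfate through the metallothionein promoter; nearly all actives have a fitted effect of over 50% in size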
DT40 TDP1 CPT = growth inhibition of DT40 Tdp1-/-;hTDP1 cells with camptothecin (screen for TDP1 inhibitors) | chicken DT40 Tdp1-/-;hTDP1 cells + 20 nM CPT, ATP luminescence, 48 h | Potency, µM (top dose mostly 46.2 µM), inactives show at the top dose activity change, negative = growth inhibition, usual class: inhibitors | actives 12% (n = 420,000); note: nearly all actives have a fitted effect of over 55% in size
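Cell growth measured by CellTiter-Glo luminescence after a minimum 48 h, 37 C compound exposure with 20 nM CPT in Tdp1-knockout DT40 cells stably expressing hTDP1, seeded 400/well; qHTS titration format.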
ALOX12 inh = ALOX12 (human) lipoxygenase inhibition | P18054 | purified 12hLO, xylenol orange hydroperoxide absorbance | Potency, µM (series often up to 108 µM), for the others: at the top dose activity change, negative = inhibition, most hits filed as inhibitors | actives 1.1% (n = 580,000) | AID 1671190
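Purified human 12hLO at 150 nM in 25 mM Hepes, 0.01% Triton X-100, pH 7.0, preincubated 15 min at room temperature with compound. Reaction started with 40 uM arachidonic acid, 30 min at room temperature. Hydroperoxide measured by Fe-xylenol orange, 573/405 nm absorbance ratio.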
ELG1 repair inh = inhibitors of ELG1-dependent DNA repair in HEK293T cells; HEK293T ELG1-luciferase reporter, luminescence, 16 h; DNA damage induced by 5-fluorouridine; Potency, µM (doses to about 46.1 µM), inactives show at the highest dose activity change, negative = inhibition, hits mostly inhibitors; actives 2.3% (n = 330,000); note: nearly all actives have a fitted effect of over 55% in size
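5-Fluorouridine DNA damage + compound/DMSO, 2,000 cells/well, 16 h, 37 °C/5% CO2. ONE-Glo, 30 min RT, luminescence. Readout = decrease in reporter signal.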
TDP1 cell noCPT = qHTS for Inhibitors of human tyrosyl-DNA phosphodiesterase 1 (TDP1): qHTS in cells in absence of CPT | DT40 Tdp1-/- hTDP1 cells, no CPT, ATP luminescence, 48 h | Potency, µM (series often up to 46.2 µM), for the others: at the top dose activity change, negative = growth inhibition, most hits filed as inhibitors | actives 15% (n = 420,000) | AID 686978, 2013; note: nearly all actives have a fitted effect of over 55% in size
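Luminescent ATP content (CellTiter-Glo) served as the growth readout. Knockout chicken DT40 cells expressing human TDP1 were exposed to compounds without camptothecin for a minimum 48 hr at 37 °C.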
* hit, by the source's call. Shown are actives, neighbours in structure and some others; about 15% of the full set was active somewhere. Calls come from the whole dose curve; as a rule, active = well fitted curve in the direction sought with a large enough effect; inconclusive = small, poorly fitted or top-dose-only effect, or another doubt; inactive = no such curve, though single readings can be large; an effect the other way counts as inactive or inconclusive. % is set by controls: 0 for no effect and ±100 for the full control effect; potency is the fitted concentration of half-maximal effect.

Screening COc1ccc(-c2cc(C(C)=O)c(C)n2CCC(=O)Nc2cc(C)ccc2OC)cc1 returned DT40 TDP1 CPT 16µM*, ALOX12 inh -24% and TDP1 cell noCPT 18µM*.
`COc1ccc2[nH]c(=O)c(CN(Cc3cccs3)C(=S)Nc3ccccc3)cc2c1` gave RORgamma inh 28%, Gal4-VP16 FLuc -1% and ELG1 repair inh inconclusive.
O=C(c1ccccc1)N1CCN(c2ncnc3sc4c(c23)CCC4)CC1 was read as RORgamma inh -52%, Gal4-VP16 FLuc inconclusive, DT40 TDP1 CPT 21µM*, ALOX12 inh inconclusive, ELG1 repair inh 9.2µM* and TDP1 cell noCPT 23µM*.
C=CCn1c(C)cc(C(=O)COC(=O)c2ccc3c(c2)NC(=O)CS3)c1C was read as RORgamma inh 7%, Gal4-VP16 FLuc -30%, DT40 TDP1 CPT inconclusive, ALOX12 inh 14%, ELG1 repair inh inconclusive and TDP1 cell noCPT 16µM*.
`CCCCNC(=O)c1cccc2cccnc12` gave ALOX12 inh 7%.
COc1ccc(S(=O)(=O)c2c(Nc3ccccc3F)sc(C(=O)c3cccc(OC)c3)c2N)cc1 was read as DT40 TDP1 CPT 5.2µM*, ALOX12 inh -10% and TDP1 cell noCPT 6.5µM*.
N#Cc1ccc(Oc2cccc3cccnc23)c([N+](=O)[O-])c1 was read as RORgamma inh 8%, Gal4-VP16 FLuc -14%, DT40 TDP1 CPT 4%, ALOX12 inh 28%, ELG1 repair inh -1% and TDP1 cell noCPT inconclusive.
CC(=O)c1cccc(N=Cc2c(O)ccc3ccccc23)c1 was read as RORgamma inh -25%, Gal4-VP16 FLuc 2%, DT40 TDP1 CPT -4%, ALOX12 inh 1%, ELG1 repair inh -10% and TDP1 cell noCPT -27%.
Screening CC(C)(C)c1ccc(/C=N/NC(=O)Cc2ccc(Br)cc2)cc1 returned ALOX12 inh -6%.
`CCOC(=O)C1(Cc2ccc(OC)cc2)CCN(C(=O)c2cc(C)nn2C)CC1` gave RORgamma inh 42%, Gal4-VP16 FLuc inconclusive, DT40 TDP1 CPT 23µM*, ALOX12 inh 6%, ELG1 repair inh inconclusive and TDP1 cell noCPT 18µM*.
`CCOC(=O)c1ccc(NC(=O)c2cc[n+]([O-])cc2)cc1` gave ALOX12 inh 9%.
Screening CCOc1cc(/C=C/c2ccc3cccc([N+](=O)[O-])c3n2)ccc1OCC(=O)N(C)C returned RORgamma inh inconclusive, Gal4-VP16 FLuc 8%, DT40 TDP1 CPT 23µM*, ALOX12 inh 9%, ELG1 repair inh 16µM* and TDP1 cell noCPT inconclusive.
O=C(NC1CCCCCCC1)C1CCN(C(=O)c2ncn3c2COC(c2ccc(Cl)cc2)C3)CC1 (configuration not stated) was read as ALOX12 inh 11%.
CCOC(=O)c1c(NC(=O)CCS(=O)(=O)c2ccccc2)sc2c1CCN(C(C)C)C2 was read as RORgamma inh 4%, Gal4-VP16 FLuc 3%, DT40 TDP1 CPT 4.1µM*, ALOX12 inh 463%, ELG1 repair inh 17% and TDP1 cell noCPT 4.1µM*.
For Cc1ccc(C(C)C)c(OCc2nc(-c3nonc3N)no2)c1 the results were RORgamma inh inconclusive, Gal4-VP16 FLuc -16%, DT40 TDP1 CPT 16µM*, ALOX12 inh -6%, ELG1 repair inh inconclusive and TDP1 cell noCPT 7.3µM*.
`CCSc1ncc(Cl)c(C(=O)Nc2ccc(S(=O)(=O)Nc3onc(C)c3C)cc2)n1` gave RORgamma inh -5%, Gal4-VP16 FLuc 6%, DT40 TDP1 CPT -24%, ALOX12 inh inconclusive, ELG1 repair inh 15% and TDP1 cell noCPT 0%.
Screening Cc1ccc(N=Cc2cc(Cl)cc(Cl)c2O)nc1 returned RORgamma inh inconclusive, Gal4-VP16 FLuc inconclusive, DT40 TDP1 CPT inconclusive, ALOX12 inh inconclusive, ELG1 repair inh -12% and TDP1 cell noCPT -24%.
Screening O=C(Cc1n[nH]c(=O)c2ccccc12)NC1CCc2ccccc21 (configuration not stated) returned ALOX12 inh 5%.
